SW480 rerep: inducers of DNA re-replication in SW480 colon cancer cells. SW480 DNA re-replication, Hoechst DNA content imaging, 48 h. Potency, µM (series often up to 46.1 µM), for the others: at the highest dose re-replication activation, most hits filed as activators. hit rate 1.8% among 340,000. AID 624297; also: % of control where 0% means no effect; nearly all actives have a fitted effect of over 55% in size
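Quantitative HTS format with DMSO vehicle controls; 48 hr drug incubation at 37 C, then 40 min Hoechst staining and scanning imager measurement at 405 nm excitation.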
KB-3-1 cytotox: kills parental KB-3-1 adenocarcinoma cells. AID 1347075. KB-3-1 viability, CellTiter-Glo ATP luminescence, 72 h. hit rate 1.4% among 400,000. Potency, µM (titrated, usually from 46.1 µM), actives largely listed as cytotoxic; also: % is scaled to controls: 0 for no effect and ±100 for the full control effect; nearly all actives have a fitted effect of over 60% in size
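Here the drug-naive KB-3-1 line serves as comparator for MDR sub-line selectivity; cells received compound titrations, 72 h at 37 °C, then CellTiter-Glo readout.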
KB-V1 cytotox: KB-V1 MDR subline cytotoxicity; KB-V1 MDR cells viability, CellTiter-Glo, 72 h; Potency, µM (top dose mostly 46.1 µM), hits mostly cytotoxic; hit rate 3.4% among 400,000; also: % is scaled to controls: 0 for no effect and ±100 for the full control effect; nearly all actives have a fitted effect of over 60% in size
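Cytotoxicity toward P-gp-expressing KB-V1 cells was determined as loss of CellTiter-Glo luminescence after 72 h at 37 degrees C. Compounds were tested in quantitative HTS format across a concentration range, with curves fitted to normalized data.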
HT1080-NT tox: kills 2HG-producing HT-1080-NT fibrosarcoma cells; hit rate 1.6% among 360,000; HT-1080-NT fibrosarcoma viability, CellTiter-Glo ATP luminescence, 48 h; Potency, µM (titrated, usually from 46.1 µM), for inactives: at the highest dose activity, negative = less viability, hits mostly cytotoxic;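 also: NT is the 2HG producing partner of a matched IDH1 knockdown line; 0% = DMSO-treated cells and -100% = media-only wells without cells; nearly all actives have a fitted effect of over 55% in size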
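Viability by CellTiter-Glo luminescence after 48 h compound exposure at 37C of HT-1080-NT cells (750/well, RPMI, 5% FBS). % activity scaled between DMSO wells and medium-only wells, then curve-fitted and categorized by curve class.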
HT1080 IDH1KD tx: kills HT-1080 cells with IDH1 knockdown; HT-1080 IDH1 knockdown viability, ATP luminescence, 48 h; hit rate 2% among 360,000; Potency, µM (titrated, usually from 46.1 µM), inactives show at the top dose activity, negative = toxicity, hits mostly cytotoxic; AID 686971;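 also: 0% = DMSO wells and -100% = cell-free medium wells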
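% activity derives from luminescence (CellTiter-Glo), normalised to DMSO and no-cell wells. HT-1080-IDH1KD cells, 750/well, had 48 h compound exposure at 37 °C.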
MCF10A rereplic: inducers of DNA re-replication in MCF 10A breast cells. Potency, µM (top dose mostly 46.1 µM), for the others: top-dose activity, positive = re-replication, most hits filed as activators. MCF 10A DNA re-replication, Hoechst nuclear intensity, 48 h. AID 624296. hit rate 2.9% among 350,000; also: % of control where 0% means no effect; nearly all actives have a fitted effect of over 50% in size
* hit, by the source's call; i = inactive; u = inconclusive; x = no result given. Only some compounds are listed: those with a hit (about 7.9% of all), similar ones and a draw of the others. Calls follow the shape of the dose curve; as a rule, active = well fitted curve in the direction sought with a large enough effect; inconclusive = small, poorly fitted or top-dose-only effect, or another doubt; inactive = no such curve, though single readings can be large; an effect the other way counts as inactive or inconclusive. Potency is read from the fitted curve at half-maximal effect.

SMILES	SW480 rerep	KB-3-1 cytotox	KB-V1 cytotox	HT1080-NT tox	HT1080 IDH1KD tx	MCF10A rereplic
CN(C)c1ccc(/C=C/c2cc[n+](C)cc2)cc1	u	23.1µM*	i	-21.6%	u	u
CCn1c(N)nc2c1c(=O)n(C)c(=O)n2C	1.6%	i	i	1.3%	-1.2%	3.4%
O=C(Nc1cccc(-c2ccc(F)cc2)c1)C1CCCN(Cc2cccnc2)C1 (stereo not given)	3.1%	i	u	u	18.4µM*	u
Cc1cc(C)c2cc(C#N)c(N3CCCC3)nc2c1	u	i	i	0.6%	-0.6%	u
CC(OC(=O)/C(C#N)=C/c1ccc(N(C)C)cc1)C(=O)N(C)c1ccccc1 (stereo not given)	4.5%	i	18.4µM*	-1.3%	-6.1%	u
Fc1ccc(C[n+]2csc3ccccc32)cc1	7.6%	i	i	7.0%	1.5%	u
Cc1cccc(NNC(=S)Nc2ccccc2)c1	x	i	i	-16.5%	-20.3%	x
CCCCn1c(SCC(=O)Nc2ccc3c(c2)OCO3)nc2c1c(=O)n(C)c(=O)n2C	-0.5%	20.6µM*	5.8µM*	8.0%	-13.5%	-7.0%
CCC(O)(CC)C(=O)NN(C(=O)CCl)c1ccccc1	u	u	i	0.1%	u	15.3%
COc1ccc(C2=NNC(=O)CC2)cc1	u	i	u	-4.9%	-0.4%	-0.6%
O=C1OC(/C(=C\Nc2cc(Cl)ccc2O)[N+](=O)[O-])c2ccccc21 (stereo not given)	u	i	i	u	u	14.6µM*
COc1ccccc1NC(=O)Cc1noc(CSc2nnc(C)s2)n1	-4.3%	i	u	4.4%	19.1%	0.8%
CC(CCc1ccccc1)NC(=O)CSc1ccccc1 (stereo not given)	-0.6%	i	u	8.9%	17.2%	7.9%
CCCCCCc1cc2cc(C(=O)NC)c(=N)oc2cc1O	12.6µM*	i	i	4.0%	23.4%	u
CSc1nc(-c2ccccc2)c(C#N)c(=O)[nH]1	-0.6%	i	i	-0.4%	-3.9%	-0.1%
COc1cc(OC)c(C(=O)OCC(=O)NC2CCCCCCC2)cc1OC	-3.9%	u	8.2µM*	3.7%	6.7%	1.6%
O=C(O)C1CC(=O)N(c2ccc(OCc3ccc(Cl)cc3Cl)cc2)C1 (stereo not given)	-0.2%	i	i	-10.2%	u	u
CCc1cc(-c2[nH]ncc2-c2ccc([N+](=O)[O-])cc2)c(O)cc1OC	25.8%	i	i	-5.3%	-2.7%	u
Cc1ccccc1C(=O)NC(=S)N(CCO)Cc1ccccc1	-2.9%	i	i	7.8%	12.4%	-10.9%
C=Cc1ccc(Cn2c(C(=O)O)c(CNCc3ccc(F)cc3)c3ccc(C)cc32)cc1	x	7.31µM*	i	x	x	x
CC(=O)NC(c1ccco1)c1cc(Cl)c2cccnc2c1O (stereo not given)	x	i	i	x	x	x
Cn1cnc([N+](=O)[O-])c1S(=O)(=O)Oc1ccc(Cl)cc1	5.8µM*	u	u	20.6µM*	16.4µM*	6.51µM*
COc1ccccc1NC(=O)c1nnn(Cc2ccccc2)c1NC(=O)C(F)(F)F	-4.0%	18.4µM*	20.6µM*	-0.3%	-17.7%	15.4%
O=C(COC(=O)C1CCN(c2ccc(C(F)(F)F)cn2)CC1)Nc1ccc(Cl)cc1	-3.4%	i	u	6.6%	16.0%	-0.4%
COc1ccc(-c2nc(SCC(=O)NCc3ccco3)c(-c3ccccc3)[nH]2)cc1OC	0.5%	i	i	4.6%	4.0%	20.6µM*
SMILES	SW480 rerep	KB-3-1 cytotox	KB-V1 cytotox	HT1080-NT tox	HT1080 IDH1KD tx	MCF10A rereplic
Cc1ccc(C2C3=C(CC(C)(C)CC3=O)N=C3c4ccccc4C(=O)C32)cc1 (stereo not given)	u	u	i	-26.0%	u	25.4%
COc1cccc(NC(=O)c2cc(-c3ccccn3)nc3ccccc23)c1	0.1%	u	1.84µM*	2.3%	-2.4%	11.8%
COc1ccccc1-c1c(C#N)c(N)nc2c1CCc1ccccc1-2	20.6µM*	13µM*	16.4µM*	14.6µM*	16.4µM*	u
CCC[N+]1(CC#CCC(c2ccccc2)c2ccccc2)CCCCC1	22.6%	2.59µM*	i	-27.0%	u	28.7%
CC(Sc1nncn1C)C(=O)Nc1nnc(-c2ccccc2)s1 (stereo not given)	-13.3%	i	i	14.2%	8.2%	1.1%
Cc1ccn2c(=O)nc(SCC(=O)Nc3cccc4ccccc34)nc2c1	-37.7%	i	i	-2.2%	-16.5%	u
Cc1cc(C)cc(N2C(=O)CCSC23C(=O)N(Cc2ccccc2)c2ccccc23)c1 (stereo not given)	x	i	i	x	x	x
O=C1c2ccccc2C(=O)N1CC(=O)N1c2ccccc2Sc2ccc(C(F)(F)F)cc21	0.0%	i	18.4µM*	1.7%	-1.7%	13.9%
CCCCn1c(O)c(N=NC(=O)c2ccco2)c2ccccc21	2.6%	i	16.4µM*	-10.8%	-8.3%	u
Clc1ccc(-c2nc3cnccn3c2NC2CCCC2)cc1	23.1µM*	u	6.51µM*	-1.8%	-6.6%	20.6µM*
COc1ccc(CSC(=S)NNc2ccccc2)cc1	x	u	i	u	13µM*	x
CN(C)c1ccc(C2CC(c3cccc(NS(C)(=O)=O)c3)=NN2C(=O)c2ccccc2)cc1 (stereo not given)	6.8%	i	i	-27.1%	-18.3%	-0.9%
CC1(COS(N)(=O)=O)CCCCC1	-35.0%	i	i	10.0%	5.5%	2.0%
CCNC(=O)c1cc2c(c(-c3cccc(-c4ccccc4F)c3)n1)[C@H](CCO)N(C(=O)CC)C2	x	u	18.4µM*	u	u	x
O=C1c2oc3ccccc3c(=O)c2C(c2cccc(O)c2)N1CCCN1CCOCC1 (stereo not given)	-4.2%	i	u	22.1%	22.6%	-1.7%
